# An excerpt weighted towards active compounds, which were near 2.3% of everything screened.
# GLS inh: qHTS for Inhibitors of Glutaminase (GLS); GLS enzymatic activity, qHTS titration; Potency, µM (series often up to 45.5 µM), for inactives: at the highest dose activity change, negative = inhibition, hits mostly inhibitors; 0.21% of 410,000 active; further: on the % scale 0 is the no-effect control and ±100 the full control effect
#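 Coupled fluorescence readout: glutamate oxidase/HRP/Amplex Red detect glutamate formed by hKGA from L-glutamine (1 mM solution added). Buffer 45 mM KH2PO4 pH 8.2, 0.02% Tween-20; reads at t0 and 30 min RT.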
# 12-LOX inh: Primary qHTS assay for inhibitors of human arachidonate 12S-lipoxygenase (ALOX12): Round 2; Polyunsaturated fatty acid lipoxygenase ALOX12 (Homo sapiens), P18054; purified 12hLO, xylenol orange hydroperoxide absorbance; Potency, µM (top dose mostly 108 µM), inactives show at the top dose activity change, negative = inhibition, actives largely listed as inhibitors; 1.1% of 580,000 active; further: on the % scale 0 is the no-effect control and ±100 the full control effect
# Target sequence (P18054 whole entry, looked up): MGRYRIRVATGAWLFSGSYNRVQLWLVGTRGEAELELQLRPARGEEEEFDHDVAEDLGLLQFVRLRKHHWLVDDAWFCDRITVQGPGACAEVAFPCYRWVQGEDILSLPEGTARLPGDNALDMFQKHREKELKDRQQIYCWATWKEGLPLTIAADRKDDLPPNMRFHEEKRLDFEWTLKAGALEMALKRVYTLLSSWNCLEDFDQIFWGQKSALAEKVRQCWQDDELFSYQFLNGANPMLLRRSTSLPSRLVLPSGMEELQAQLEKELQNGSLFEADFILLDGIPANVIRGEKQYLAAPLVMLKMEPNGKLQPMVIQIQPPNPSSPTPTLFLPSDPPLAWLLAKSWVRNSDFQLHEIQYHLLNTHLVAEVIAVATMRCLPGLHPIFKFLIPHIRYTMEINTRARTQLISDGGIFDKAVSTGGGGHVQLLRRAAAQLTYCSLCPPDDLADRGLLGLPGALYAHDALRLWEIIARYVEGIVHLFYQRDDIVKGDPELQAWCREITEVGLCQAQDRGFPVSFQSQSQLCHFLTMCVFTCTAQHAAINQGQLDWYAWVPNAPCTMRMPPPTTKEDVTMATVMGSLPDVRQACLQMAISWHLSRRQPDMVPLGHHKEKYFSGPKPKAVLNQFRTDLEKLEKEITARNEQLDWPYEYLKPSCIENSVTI
#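 Purified human 12hLO at 150 nM in 25 mM Hepes, 0.01% Triton X-100, pH 7.0, preincubated 15 min at room temperature with compound. Reaction started with 40 uM arachidonic acid, 30 min at room temperature. Hydroperoxide measured by Fe-xylenol orange, 573/405 nm absorbance ratio.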
# PTHR1 agonist: qHTS for PTHR1 Agonists: Primary Screen; Parathyroid hormone/parathyroid hormone-related peptide receptor (Homo sapiens), Q03431; HEK293 GP2 PTHR1 cells, GloSensor cAMP luminescence, 1 h; Potency, µM (highest dose often 115 µM), inactives show top-dose activation, hits mostly activators; 0.075% of 410,000 active; AID 743266, 2014; further: nearly all actives have a fitted effect of over 55% in size
#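 HEK-293-derived GP2 cells expressing PTHR1 and a GloSensor cAMP reporter, 3,000/well, plated overnight, given luciferin plus IBMX (each 0.5 mM as added) for 1 h at 37 °C, then compound for 1 h at 37 °C. Luminescence was read after 15 min at room temperature.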
# GLP1R inv ag: qHTS of GLP-1 Receptor Inverse Agonists (Inhibition Mode); HEK293 GLP-1R CRE-luciferase, luminescence, 24 h; GLP-1R form is constitutively active; Potency, µM (titrated, usually from 38.3 µM), without a hit: at the highest dose activity change, negative = inhibition, usual class: inhibitors; 1.6% of 410,000 active; AID 624417, 2012; further: on the % scale 0 is the no-effect control and ±100 the full control effect; nearly all actives have a fitted effect of over 55% in size
#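 HEK293 cells stably co-expressing a cAMP-responsive luciferase reporter and constitutively active GLP-1R were seeded, incubated 12 h, then exposed to compounds for 24 h at 37 C. Luminescence was read 12 min after detection reagent; inverse agonists lower signal.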
# GLP-1R agonist: qHTS of GLP-1 Receptor Agonists; 0.007% of 380,000 active; Potency, µM (top dose mostly 45.6 µM), inactives show at the highest dose activation, most hits filed as activators; HEK293 GLP-1R CRE-luciferase, luminescence, 4-6 h; cells express a hypersensitive GLP-1R form; further: % of control where 0% means no effect
# Glioma ERSR ind: qHTS for Inducers of the Endoplasmic Reticulum Stress Response (ERSR) in Human Glioma: qHTS | 0.02% of 420,000 active | U87-MG GRP78 promoter luciferase reporter, 16 h | Potency, µM, inactives show at the highest dose activation, usual class: activators; further: series mostly up to about 76 µM; % of control where 0% means no effect; nearly all actives have a fitted effect of over 35% in size
#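 Stably transfected U87-MG glioma cells carrying a GRP78-based luciferase sensor; 16 h compound incubation. Luminescence end-point read 10 min after Bright-Glo addition at room temperature.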
# Numbers without * were called inactive; i = inactive; ? = inconclusive; / = no result shown; ! = not confirmed by another sample; [ ] = another dose, or the depositor's remark. The call rests on the fitted dose curve; in most records, active means well fitted curve in the direction sought with a large enough effect; inconclusive means small, poorly fitted or top-dose-only effect, or another doubt; inactive means no such curve, though single readings can be large; an effect the other way counts as inactive or inconclusive. Potency means the concentration at half of the fitted maximal effect.
SMILES,GLS inh,12-LOX inh,PTHR1 agonist,GLP1R inv ag,GLP-1R agonist,Glioma ERSR ind
Cc1cccc(N(C(=O)c2nsc(Cl)c2Cl)C(C(=O)NC2CCCC2)c2ccc(O)cc2)c1C (configuration not stated),-0.7%,-5.5%,i,8.91µM*,-12.4%,-3.0%
Cc1ccc(C)c(Sc2ccc(NC(=O)/C=C/c3cccs3)cc2)c1,/,-0.9%,/,/,/,/
COc1cccc(-c2ocnc2C(=O)Nc2ccc(C(C)C)cc2)c1,/,-20.9%,/,/,/,/
COCCN(CCOC)Cc1cc(=O)oc2cc(C)c(C)cc12,-1.1%,14.1µM*,i,24.7%,-1.7%,-0.7%
COc1cccc(-c2nn(C)c3sc(C(=O)NCCCN(C)Cc4ccccc4)cc23)c1,9.5%,0.0%,i,5.62µM*,0.2%,-2.4%
CC(Sc1nnc(C2CC2)n1Cc1ccccc1)C(=O)Nc1ccnn1C(C)C (configuration not stated),/,32.9%,/,/,/,/
COc1cccc(-c2nc(-c3c(C)noc3C)cc3c2cc(C)n3CCN(C)C)c1OC,/,-28.6%[176 µM],/,/,/,/
Cc1ccc(S(=O)(=O)N2CCN(C(=O)C3COc4ccccc4O3)CC2)cc1C (configuration not stated),-0.4%,?,-17.3%,?,4.8%,-0.3%
Cc1oc(-c2ccccc2)nc1CC(=O)Nc1ccccn1,/,-16.6%,/,/,/,/
C=CCOc1ccc(C2N3CC4(CC)CN2CC(CC)(C3)C4=O)cc1 (configuration not stated),2.0%,2.7%,-13.5%[57.5 µM],11.2µM*,4.6%,-3.8%
CC1=CC(=O)c2ccccc2C1=O,11.2%,?,-44.8%,16.8%,6.5%,3.8%
c1ccc(-c2nc(NCc3cccnc3)c3oc4ccccc4c3n2)cc1,14.1%,15.8µM*,-46.3%,?,3.7%,-4.4%
CC(C)[C@@H](NC(=O)OC(C)(C)C)c1cc(C(=O)c2c(-c3ccccc3)[nH]c3ccccc23)c(N)s1,/,?,-40.8%,7.08µM*,/,/
Cc1cc(Cl)ccc1OCCCc1n[nH]c(=S)n1Cc1ccco1,/,17.8µM*,/,/,/,/
COc1ccc(-c2nc3c(C)cc(Br)cn3c2CC(C)(C)C)cc1OC,-18.1%,31.6µM*,-16.9%,-7.1%,28.9%,-4.1%
CCCCNc1ccc2c3c(cccc13)C(=O)N(CCCC)C2=O,-5.2%,0.0%,-54.9%,7.08µM*,9.5%,-3.1%
Cc1cc2c(cc1C)N(C(=O)CCl)CC(=O)N2,1.8%,/,-11.0%,?,-4.2%,-12.9%
CSc1nc2sc3c(c2c(=O)n1CC(C)C)CC(C)(C)OC3,3.0%,130.0%,i,?,1.3%,-3.4%
COc1cccc(C2CC(=O)Oc3c2c(=O)[nH]c2ccccc32)c1 (configuration not stated),/,-0.5%,/,/,/,/
Cc1cc(Cl)ccc1NC(=O)CN(c1ccccc1F)S(=O)(=O)c1ccccc1,/,6.4%,/,/,/,/
Cc1ccc(CN2CC(C(=O)N3CCN(c4ccccc4O)CC3)CC2=O)cc1 (configuration not stated),7.08µM*,-24.2%,i,-10.0%,-0.2%,0.0%
O=C(C=Cc1ccco1)c1ccc2ccccc2c1,2.5%,17.8µM*,-19.4%,?,0.3%,14.1%
Cc1cc(C)c2[nH]c(=S)cc(C)c2c1,14.4%,6.31µM*!,i,0.8%,-3.5%,-2.9%
Cc1ccc(-c2nc(CSc3nnc(NCc4ccccc4)s3)co2)cc1,/,9.9%,/,/,/,/
O=C(CSc1nc2ccc(Cl)cc2[nH]1)NC1CCCc2ccccc21 (configuration not stated),-7.5%,-24.1%,-30.7%,8.91µM*,16.1%,-3.5%
SMILES,GLS inh,12-LOX inh,PTHR1 agonist,GLP1R inv ag,GLP-1R agonist,Glioma ERSR ind
Cc1ccc(S(=O)(=O)Cc2ccc(C(=O)O)o2)cc1,12.6µM*,?,6.6%,1.2%,-3.4%,-5.5%
CCc1nc2c(OCCC3CCCCC3)cccn2c1N(C)C(=O)C1CC1,1.5%,/,-8.9%,?,5.1%,0.5%
Cc1cc(C)c(S(=O)(=O)N2CCN(C(=O)C3COc4ccccc4O3)CC2)c(C)c1 (configuration not stated),1.2%,391.4%,-17.4%,10µM*,8.2%,-2.8%
COc1ccc(N(C(=O)c2cc(OC)c(OC)c(OC)c2)S(=O)(=O)c2ccc(C)cc2)cc1,5.9%,-20.1%,i,?,/,-3.3%
O=C(Cc1ccc(Br)cc1)Nc1ccccc1Sc1ccccc1,0.0%,-15.6%,i,10µM*,-1.1%,-1.0%
CN(CC(=O)Nc1ccc(F)cc1)C(=O)c1cc(-c2ccco2)nc2ccccc12,3.7%,14.1µM*,-4.7%,?,7.4%,-3.3%
Oc1cc(C2CCCCC2)cc(C2CCCCC2)c1,/,-19.3%,/,/,/,/
Cc1ccc(C(c2c(NC(=O)c3ccco3)sc(C)c2C)N2CCOCC2)cc1 (configuration not stated),10.7%,?,-65.3%,-14.6%,5.1%,-2.9%
CC1=C/C(=N/Nc2nc3ccccc3[nH]2)CC1,/,-48.0%,/,/,/,/
O=C(O)C(c1c[nH]c2ccccc12)N1CCN(Cc2ccc(Cl)cc2Cl)CC1 (configuration not stated),/,-4.8%,/,/,/,/
Clc1ccc(CN2C3=NCCN3c3ccccc32)c(Cl)c1,/,27.7%,/,/,/,/
Cc1ccc(C(=O)Nc2cccc3cccnc23)cc1,/,29.3%,/,/,/,/
O=[N+]([O-])c1ccc(C(=S)N2CCN(c3ccc(F)cc3)CC2)cc1,15.8µM*,50.1µM*,-12.1%,-10.3%[7.66 µM],4.2%,-3.7%
CCC1=NN(C(=O)c2ccc(Cl)cc2)C(O)(c2ccccc2)C1 (configuration not stated),-1.3%,-8.0%,-18.9%,?,-0.3%,-2.3%
O=C(Nc1cccc(S(=O)(=O)NC2=NCCC2)c1)C1(c2cccc(Cl)c2)CC1,/,1.3%,/,/,/,/
Cc1cccc(-c2nn3c(N(C)C)cc(C)nc3c2C)c1,/,-13.5%,/,/,/,/
COc1cccc(CNC(=O)c2cc3cccc4c3n2CC(C)S4)c1OC (configuration not stated),-8.3%,?,-9.8%,?,/,-2.4%
O=C(CN1C2CCCC1CC(NC(=O)c1ccccc1)C2)Nc1ccccc1C(F)(F)F (configuration not stated),9.8%,-17.0%,-91.8%,2µM*,13.2%,-4.1%

# Screening results (PubChem)
